54 sequences from PMC7819943, “Rice protein-binding microarrays: a tool to detect cis-acting elements near promoter regions in rice” can be followed below.

Whole data set: some 39,000 sequences, median “fluorescence intensity (a.u.)” near 4,300, cut for the highest 2% near 39,000. What follows is part of a selection rich in the highest values, with near analogues and random picks from the rest.

For this test, the target named is T1, OsSMF1 (Oryza sativa, UniProt Q6ZLB0 1-436).
T1 sequence: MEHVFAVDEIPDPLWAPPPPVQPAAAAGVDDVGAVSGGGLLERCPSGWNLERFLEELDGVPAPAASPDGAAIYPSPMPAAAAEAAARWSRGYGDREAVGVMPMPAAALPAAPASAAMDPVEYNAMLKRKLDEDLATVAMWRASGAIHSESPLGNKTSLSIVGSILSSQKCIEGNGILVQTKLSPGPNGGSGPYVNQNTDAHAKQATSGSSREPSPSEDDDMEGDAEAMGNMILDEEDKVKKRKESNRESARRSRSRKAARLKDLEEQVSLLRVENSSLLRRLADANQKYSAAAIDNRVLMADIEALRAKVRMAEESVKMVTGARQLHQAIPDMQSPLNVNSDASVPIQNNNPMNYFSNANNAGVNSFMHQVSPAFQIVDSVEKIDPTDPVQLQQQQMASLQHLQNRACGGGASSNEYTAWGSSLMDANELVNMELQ
Kind of test: protein-binding microarray (RPBM); PBS, 2% BSA, 51.3 ng/ul salmon testes DNA, 50 uM zinc acetate, 200 nM TF, 25 C, 1 h; high values mean tight binding. The conditions noted are these: protein: recombinant; tags: N-terminal polyhistidine and DsRed monomer fusion (pET32a); chain copies: 2; label: CyDye5-dUTP incorporated in the synthesized complementary strand; 3' TTTTT single-stranded linker to array surface; dsDNA, one strand shown. An outline of the steps:
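The binding signal is fluorescence intensity per array feature (arbitrary units). Readings came from an Axon 4000B scanner after a washed, 2% BSA-blocked, double-stranded custom Agilent array had been incubated for 1 h at 25 °C with 200 nM protein and 50 µM zinc acetate. The protein was a Ni–NTA-purified transcription factor fused N-terminally to polyhistidine and DsRed, expressed in E. coli BL21-CodonPlus.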
For “AGACTGAAAGAGAGAGGAAGGAAGAGAGATGACGTGGCATCGGAGTCACCTAGTGCAG”, the binding signal was 35800 fluorescence intensity (a.u.).

In the case of “GCTTTGGGCTATAATTGGGCCATTTGTCGTCAGCTCTTGGCGGAGTCACCTAGTGCAG”, the binding signal was 3230 fluorescence intensity (a.u.).

With “CAAGAGAAAATAGCCAAAATAATAGCAGTAAGAACACAATCGGAGTCACCTAGTGCAG”, the binding signal was 15400 fluorescence intensity (a.u.).

Consider “CAATTCTACAATATGCCACTGAGTTTACCAAGTTATACAACGGAGTCACCTAGTGCAG”, for which the binding signal was 4020 fluorescence intensity (a.u.).

On to “CGCCGGTGCTGATGCTGATCGATCTTACGTCGCGTCGCGACGGAGTCACCTAGTGCAG”, for which the binding signal was 3280 fluorescence intensity (a.u.).

On to “AATTGCTATGGTTACACCCGGCCGAAGCAAAGTCACCACTCGGAGTCACCTAGTGCAG”, for which the binding signal is 3520 fluorescence intensity (a.u.).

Turning to “ACCTTGTACTTTTGTCTACATATGTGTCATTCTATCTTGGCGGAGTCACCTAGTGCAG”, the binding signal is 5120 fluorescence intensity (a.u.).

Turning to “CATGGTGCGGGCCAGCTCAGCTGTGCACGTGGCATGCCACCGGAGTCACCTAGTGCAG”, the binding signal was 17200 fluorescence intensity (a.u.).

With “GGCTGCTCATTGTCGTCTCATCTGGGCTTTTCAATGGGCTCGGAGTCACCTAGTGCAG”, the binding signal was 53700 fluorescence intensity (a.u.).

Consider “AGATGGCGGCGGCGGCGCAGATCCGGCCTCCACGCGCGCACGGAGTCACCTAGTGCAG”, for which the binding signal is 3940 fluorescence intensity (a.u.).

“AAGAGCGTTTAAACAAGCTGTGGAGTCAGCAGATAGATTACGGAGTCACCTAGTGCAG”: the binding signal is 3940 fluorescence intensity (a.u.).

As for “GCCATCCTCACGCACACGCCACGTGCTCGACGAAATGCCGCGGAGTCACCTAGTGCAG”, the binding signal is 4190 fluorescence intensity (a.u.).

In the case of “TGTCAATAATGCATCCTGCAGCTAACATCAAATGACATGGCGGAGTCACCTAGTGCAG”, the binding signal is 3150 fluorescence intensity (a.u.).

With “CAAATGTCGATTTGGTTGTGGACATGTCAATGCCGATCAACGGAGTCACCTAGTGCAG”, the binding signal is 50200 fluorescence intensity (a.u.).

“GACTTAACTTTAGTCCCTGTATTTAGACACTAATTTAGAGCGGAGTCACCTAGTGCAG”: the binding signal was 65500 fluorescence intensity (a.u.).

Consider “TGCCAATGTTCCAATTGGTGTTGTCATCTTTGGGTTACCACGGAGTCACCTAGTGCAG”, for which the binding signal is 14100 fluorescence intensity (a.u.).

As to “CTCTTCATTTGTTAATTTAATTTGATTAATTCAGTGCTTCCGGAGTCACCTAGTGCAG”, the binding signal is 64900 fluorescence intensity (a.u.).

Take “ATAAAATTGCCACATAAGCACCACGTCAATGCTATGTGGGCGGAGTCACCTAGTGCAG”: the binding signal is 29700 fluorescence intensity (a.u.).

With “GGCGTATTCCAAAAGCCTTGGCCACCATTATTGCGTGGCACGGAGTCACCTAGTGCAG”, the binding signal is 6820 fluorescence intensity (a.u.).

Consider “AAAAGCCCACCACCACCCAACCCGCCCAACGCCACGTCACCGGAGTCACCTAGTGCAG”, for which the binding signal was 24800 fluorescence intensity (a.u.).

Take “CGCCATCGCCAACGCCAACGCCTCCGCGGACTCCATTGTCCGGAGTCACCTAGTGCAG”: the binding signal was 3650 fluorescence intensity (a.u.).

For “CATGTCGACATGTTCACAAGCGGTACCAAGAGTCAAGACACGGAGTCACCTAGTGCAG”, the binding signal is 45800 fluorescence intensity (a.u.).

As for “ATGACGATGGTTAATCCAAATAACATATTGGCCCGGGTTCCGGAGTCACCTAGTGCAG”, the binding signal was 49900 fluorescence intensity (a.u.).

In the case of “AGCCAGCCCAAAAGCCACGCCGTCCACTCCATCTCCGCCTCGGAGTCACCTAGTGCAG”, the binding signal is 48000 fluorescence intensity (a.u.).

“TCAGCTGCGTCACCCGAGTCCTCCACTCGTCTCCGCTATTCGGAGTCACCTAGTGCAG”: the binding signal was 5650 fluorescence intensity (a.u.).

“TTGGATGACACAACAACATGTAAGGTTAGAAACGATATGTCGGAGTCACCTAGTGCAG”: the binding signal was 3990 fluorescence intensity (a.u.).

Turning to “AGCATTTCCATCCACCACACGCGTACGTCCCCGTCACGCGCGGAGTCACCTAGTGCAG”, the binding signal is 7440 fluorescence intensity (a.u.).

As to “AAAAGACTGGAATACGTGGCGAACAAACTTTATTACACAACGGAGTCACCTAGTGCAG”, the binding signal is 6740 fluorescence intensity (a.u.).

As to “GTCGTGTCGGCTGCCGATTACACTATCGGCAGTGCAGCCGCGGAGTCACCTAGTGCAG”, the binding signal is 4270 fluorescence intensity (a.u.).

For the sequence “AGCTGGCGGCTGGCGGGTGGTGGTGGTGGCTGGCGGCGGGCGGAGTCACCTAGTGCAG”, the binding signal is 4500 fluorescence intensity (a.u.).

As for “GACAACCGAACACGTCGAGCCAGCGAATGATGAAACCCCACGGAGTCACCTAGTGCAG”, the binding signal is 31800 fluorescence intensity (a.u.).

With “TATCATACAAATGACGACACCACACAAACGGCGGCCCAAGCGGAGTCACCTAGTGCAG”, the binding signal is 4320 fluorescence intensity (a.u.).

Consider “AGATTAAGGAGTCCTCCATCTATATAATCCAATCTATCTCCGGAGTCACCTAGTGCAG”, for which the binding signal is 21400 fluorescence intensity (a.u.).

Turning to “GAATAGAACATGTACAGTGACACATCTGCATTGGAAGCGTCGGAGTCACCTAGTGCAG”, the binding signal was 7380 fluorescence intensity (a.u.).

With “GCGGGGTTGGAGGAGGAGGAGGTGGTGGTGGTGGTGGTGGCGGAGTCACCTAGTGCAG”, the binding signal is 4860 fluorescence intensity (a.u.).

Regarding “ATGTGTAATGACATGACTAGGCATTCCCTTCAGTTAGTCTCGGAGTCACCTAGTGCAG”, the binding signal was 9940 fluorescence intensity (a.u.).

In the case of “CTGAATTTAGACACCTCAGCGCCACGTCAACTGGCGCTGACGGAGTCACCTAGTGCAG”, the binding signal was 18400 fluorescence intensity (a.u.).

“AGATTTTGGGTGTGTTTGGTTGCTTGCATTGTTTTAGTCTCGGAGTCACCTAGTGCAG”: the binding signal was 3300 fluorescence intensity (a.u.).

Consider “TTGCACATGCTGATTATTACATATTGCTACGTCCTTTTGCCGGAGTCACCTAGTGCAG”, for which the binding signal was 3230 fluorescence intensity (a.u.).

Regarding “CATTGCTTTGTTTGATCTTGTGTGCCAATAATTGATGAAACGGAGTCACCTAGTGCAG”, the binding signal is 55900 fluorescence intensity (a.u.).

For the sequence “TAAAAGCCAAGCACCATCTCGAAGTCTTCTTCCTCCTCCACGGAGTCACCTAGTGCAG”, the binding signal was 12500 fluorescence intensity (a.u.).

As for “ACATCATCGGCTACGTCAGGTCCAGCGCCGCCGCCAAGGCCGGAGTCACCTAGTGCAG”, the binding signal is 6640 fluorescence intensity (a.u.).

For “GCTCTTGAGAATGTTGCTGAGTTGTCAGCTCTCTCCACCCCGGAGTCACCTAGTGCAG”, the binding signal was 15700 fluorescence intensity (a.u.).

Turning to “GTGTGAAACTCATACAAATATAAAATTACTGAACTACCGTCGGAGTCACCTAGTGCAG”, the binding signal was 49600 fluorescence intensity (a.u.).

On to “TGTCCATGGTTTGTTGCTGCTGCGGTGGCACCAGTGCTGCCGGAGTCACCTAGTGCAG”, for which the binding signal is 7940 fluorescence intensity (a.u.).

As for “TGTCGGTACTTTCATACGTCATCTATGTATGAGTCGGTTTCGGAGTCACCTAGTGCAG”, the binding signal is 10600 fluorescence intensity (a.u.).

With “CGGAATGTCTCCGCGGAAGATGCCCAAGGAATCGCCTGGCCGGAGTCACCTAGTGCAG”, the binding signal is 39500 fluorescence intensity (a.u.).

Consider “ATCATGTACATCTCATAGTCAACAATATTCATCACAATCTCGGAGTCACCTAGTGCAG”, for which the binding signal is 3640 fluorescence intensity (a.u.).

Regarding “TGTTTGGACATATGCATGGAGCATTAAATGTGGATGAAAACGGAGTCACCTAGTGCAG”, the binding signal is 4350 fluorescence intensity (a.u.).

As to “AATCTACTTCCTCCGTTTTATGTTATAAGACTTTCTAGCACGGAGTCACCTAGTGCAG”, the binding signal is 3140 fluorescence intensity (a.u.).

Consider “AACAAATATCGTTCCTCGGTGTCGTCATCGTGTTTGGATCCGGAGTCACCTAGTGCAG”, for which the binding signal was 6670 fluorescence intensity (a.u.).

Take “CCCAGGGAGGCCAAACTACAAAGGCGATGCTTTCTACACACGGAGTCACCTAGTGCAG”: the binding signal was 41500 fluorescence intensity (a.u.).

Turning to “CTCTGCACAATTGCACCAACCCCAAAGCTTGGCTAAGCTCCGGAGTCACCTAGTGCAG”, the binding signal was 51000 fluorescence intensity (a.u.).

On to “CATTTATAACTTTGCTGTGTTTCACTGATGCAGGTTTTATCGGAGTCACCTAGTGCAG”, for which the binding signal is 3490 fluorescence intensity (a.u.).
